According to PubChem BioAssay AID584 (National Center for Advancing Translational Sciences (NCATS), 2007):
Out of some 71,000 compounds screened, about 65 (0.09%) were called active. Entries that show only a call come without a potency. This is one part of a sample in which actives are shown more often than they occur. Unmarked numbers belong to inactive results. The call rests on the fitted dose curve; in most records, active means well fitted curve in the direction sought with a large enough effect; inconclusive means small, poorly fitted or top-dose-only effect; inactive means flat fitted curve, though single readings scatter.

Target: Beta-lactamase (Escherichia coli (strain K12)) (UniProt P00811)
Experiment: Promiscuous and Specific Inhibitors of AmpC Beta-Lactamase (assay with detergent)
Settings: purified AmpC, nitrocefin hydrolysis with detergent; series mostly up to 28.7 µM
Description: NIH Molecular Libraries Screening Centers Network [MLSCN]
NIH Chemical Genomics Center [NCGC]
PI Name: Shoichet, Brian K.
This aggregation profiling approach exploits the sensitivity of aggregate formation to detergent. Inhibition of b-lactamase is measured in the presence and absence of 0.01% Triton X-100. This particular assay had the prescence of 0.01% Triton X-100. See Pubchem assay "Promiscuous and Specific Inhibitors of AmpC Beta-Lactamase (assay without detergent)" for related screen. Compounds that inhibit only in the absence of detergent are considered likely promiscuous aggregators.
A screen of 1,030 compounds was performed in Brian Shoichet's lab in 96-well format. AmpC activity was measured by following the absorbance at 480 nm. Nitrocefin is a chromogenic substrate: while nitrocefin is yellow (lmax 390 nm), the product of its hydrolysis is red (lmax 486 nm, 17,000 M-1). AmpC beta lactamase was provided by Brian Shoichet and Brian Feng, UCSF.
NCGC Assay Protocol Summary:
20 mM phosphate buffer, pH 7.0
Triton X-100: No Detergent screen: 0.0001%, Detergent screen: 0.01%.
Buffer in columns 3 and 4 as negative control (no enzyme).
5.3 nM AmpC in columns 1, 2, 5-48. Titration of UCSF compound 9 control (from 10 mM, then 1:2) pin-transferred to column 2. Column 1 is neutral (100% activity).
Six uL of reagents were dispensed to 1536-well Greiner black clear bottom plates. Compounds and controls (23 nL) were transferred via Kalypsys PinTool. The plates were incubated for 15 min at room temperature, and then 2 uL of 800 uM solution of nitrocefin was added to start the reaction. The plates were immediately transferred to and read every 20 seconds for 4 min on ViewLux (Perkin-Elmer) High-throughput CCD imager using 480 nm absorbance protocol. During dispense, reagent bottles were kept submerged into 4 deg C water bath.
Keywords: NIH Roadmap, MLSCN, MLI, MLSMR, qHTS, NCGC, AmpC Beta-Lactamase, Aggregation
Potency means the concentration at half of the fitted maximal effect.

Beta-lactamase (Escherichia coli (strain K12)), sequence (P00811 whole entry, looked up): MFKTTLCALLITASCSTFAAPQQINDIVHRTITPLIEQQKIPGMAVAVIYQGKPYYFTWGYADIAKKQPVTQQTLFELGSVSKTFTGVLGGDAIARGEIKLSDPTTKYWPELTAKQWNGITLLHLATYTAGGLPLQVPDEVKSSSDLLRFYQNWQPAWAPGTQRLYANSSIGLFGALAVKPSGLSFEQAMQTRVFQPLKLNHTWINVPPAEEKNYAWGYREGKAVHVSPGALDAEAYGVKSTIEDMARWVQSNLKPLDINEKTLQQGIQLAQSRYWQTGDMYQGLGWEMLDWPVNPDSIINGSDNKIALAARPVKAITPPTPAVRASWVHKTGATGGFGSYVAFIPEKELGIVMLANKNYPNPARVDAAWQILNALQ

| SMILES | activity change, negative = inhibition | Potency |
| --- | --- | --- |
| Cc1ccc(S(=O)(=O)N2CCC(C(=O)N[C@@H](C)C(=O)NCc3ccccc3)CC2)cc1 | inactive |  |
| N#Cc1c2c(c(N3CCN(CCO)CC3)n3c1nc1ccccc13)CCCC2 | inactive |  |
| CCOC(=O)N1CCN(C(=O)c2n[nH]c(=O)c3ccccc23)CC1 | inactive |  |
| O=C(c1cccs1)N1CCCC(c2nc(-c3ccc(F)cc3)no2)C1 (stereo not drawn) | inactive |  |
| O=C(Cn1ccc(=O)[nH]c1=O)Nc1ccc(C(=O)O)c(O)c1 | -5.4% [at 5.75 µM] |  |
| CC(=O)N1[C@H](C)C=C[C@]1(Cc1ccccc1)C(=O)NCc1ccccn1 | inactive |  |
| Cc1cc(N2C(=O)c3ccc(C(=O)NCc4ccccc4)cc3C2=O)no1 | inactive |  |
| Cc1ccsc1-c1nc(CSCC(=O)NCCN2CCCC2)c(C)o1 | inactive |  |
| C=CCOc1ccc(C2/C(=C(\O)c3c(C)[nH]c(C(=O)OC)c3C)C(=O)C(=O)N2CCN(C)C)cc1 (stereo not drawn) | inactive |  |
| COC(=O)c1ccc(S(=O)(=O)c2ccc(C(=O)OC)s2)s1 | inactive |  |
| CO[C@@H]1/C=C\O[C@]2(C)Oc3c(C)c(O)c4c(O)c(c(CN(C)C)c(O)c4c3C2=O)NC(=O)/C(C)=C\C=C[C@@H](C)[C@@H](O)[C@H](C)[C@@H](O)[C@H](C)[C@H](OC(C)=O)[C@@H]1C | -4.9% [at 5.75 µM] |  |
| c1ccc2nc(C3=NCCN3)cnc2c1 | inactive |  |
| CCOC(=O)c1ccc(N2C(=O)CC(N3CCC(C(=O)OCC)CC3)C2=O)cc1 (stereo not drawn) | inactive |  |
| COc1ccc2oc(=O)c(C(=O)O)cc2c1 | inactive |  |
| Cc1cccc2cc(CN(Cc3nnnn3Cc3ccccc3)C3CCCC3)c(=O)[nH]c12 | inactive |  |
| O=C1CCc2cc(S(=O)(=O)N3CCC(C(=O)NCc4ccccc4Cl)CC3)ccc2N1 | inactive |  |
| O=C(Nc1ccc(NC(=O)c2cccs2)cn1)c1ccco1 | inactive |  |
| CC12CN(Cc3ccccc3)CC(C)(CN(Cc3ccccc3)C1)C2=NO | inactive |  |
| Fc1ccccc1CCNc1nnnn1-c1ccccc1 | inactive |  |
| Cc1ccn2cc(-c3nonc3C)cc2c1 | inactive |  |
| O=C(O)Cc1ccc(-c2ccccc2)cc1 | 1% [at 12.8 µM] |  |
| N#Cc1ccccc1-c1ccc2ncnc(NCc3cccnc3)c2c1 | inactive |  |
| O=C(Nc1ccccc1F)c1cc(S(=O)(=O)N2CCCCC2)cs1 | inactive |  |
| Nc1scc(-c2ccncc2)c1Cl | inactive |  |

| SMILES | activity change, negative = inhibition | Potency |
| --- | --- | --- |
| O=C(NCc1ccccn1)Nc1ccc(F)cc1 | inactive |  |
| COc1cc(C[C@H](C)N)c(OC)cc1I | inactive |  |
| CC(C)(O/N=C(\C(=O)N[C@@H]1C(=O)N2C(C(=O)[O-])=C(C[n+]3ccccc3)CS[C@@H]12)c1csc(N)n1)C(=O)O |  | 3.98 µM (active) |
| Cc1ccc(Oc2ccc(N)cc2)cc1 | inactive |  |
| CC1=CC(=O)C2=C(C)C[C@H](O)[C@@H]3[C@@H](OC(=O)[C@H]3C)[C@H]12 | inactive |  |
| Cc1cc(C(=O)O)ccc1[N+](=O)[O-] | inactive |  |
| CC(C)CCNC(=O)CN(C(=O)Cn1nnc(-c2ccc(F)cc2)n1)C1CCCC1 | inactive |  |
| O=C(NCc1ccccn1)c1cc2ccccc2oc1=O | inactive |  |
| CCS(=O)(=O)N1CCCC(C(=O)NCCCN(C)Cc2ccccc2)C1 (stereo not drawn) | inactive |  |
| COc1ccc(OCC(=O)N2CCN(C(=O)c3cccs3)CC2)cc1 | inactive |  |
| COc1ccc(-c2noc(COc3ccc(Cl)c(C)c3)n2)cc1 | inactive |  |
| Cn1nc(-c2ccc(Cl)cc2)c2cc(C(=O)NCc3ccco3)sc21 | inactive |  |
| COc1ccc2[nH]cc(CCNc3cc(-c4ccccc4CN(C)C)ncn3)c2c1 | inactive |  |
| N#C/C(=C\c1ccc(O)c(O)c1)C(=O)NCc1ccccc1 | inactive |  |
| O=C(C1CCC(C(=O)N2CCCC2)CC1)N1CCCC1 (stereo not drawn) | inactive |  |
| CCCCCCCCCCCC(=O)O[C@H](CC(=O)O)C[N+](C)(C)C | inactive |  |
| O=C(c1cccc(S(=O)(=O)N2CCOCC2)c1)N1CCOCC1 | inactive |  |
| O=C(Nc1ccccc1)N[C@H]1C[C@H](C(=O)O)Nc2cc(Cl)cc(Cl)c21 | inactive |  |
| O=C(CSc1nc2ccccc2o1)N1CCN(c2ccc(Cl)cc2)CC1 | inactive |  |
| O=C1c2ccccc2C(Nc2ccc3c(c2)OCCO3)N1Cc1ccco1 (stereo not drawn) | inactive |  |
| CCCCSc1nnc(-c2ccc(NC(=O)CC)cc2)n1C | inactive |  |
| CC(C)(C)NC(=O)C(c1ccncc1)N(C(=O)CNC(=O)c1ccco1)c1ccc2c(c1)OCO2 (stereo not drawn) | inactive |  |
| CCOC(=O)C1C(=O)C=C(c2ccc(OC)cc2)CC1c1ccco1 (stereo not drawn) | inactive |  |
| Cc1ccc(CNC(=O)CN2CCN(Cc3ccc(Cl)cc3)C2=O)cc1 | inactive |  |
